The text below walks through data of PubChem BioAssay (NCI).

About 79,000 compounds went through this panel and 15% of them were active in at least one assay; those are over-represented in the sample as a whole. Values without a mark were called inactive. Calls of active or inactive are those of the source. No stated cut-off is given here; in the data, active means growth inhibition above about 70%; inactive means the rest.

A short description of experiment [1]: NCI Yeast Anticancer Drug Screen. Data for the rad50 strain (AID 155).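 Further: 0% = growth of vehicle-only cultures of the same strain.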 The settings on record: S. cerevisiae rad50 strain growth inhibition; at 50.0 µM; active compounds read high. The essentials:
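Growth of the mutant yeast was measured after compound exposure and referenced to vehicle-treated cultures.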

Experiment [2] can be described thus: NCI Yeast Anticancer Drug Screen. Data for the mec2-1 strain (AID 157). The note with it: S. cerevisiae mec2-1 strain, at 50.0 µM, active compounds read high. In a few lines:
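Test agents were screened against the mec2-1 yeast strain, with defined DNA repair or cell cycle alteration. Growth was scored as inhibition against vehicle-only controls.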

The nature of experiment [3]: NCI Yeast Anticancer Drug Screen. Data for the sgs1 mgt1 strain (AID 161).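 Further: 0% = growth of cultures given vehicle only.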 The note with it: S. cerevisiae sgs1 mgt1 strain, at 50.0 µM, active compounds read high. In a few lines:
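Mutant yeast exposed to compound; growth scored against vehicle-only wells.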

Experiment [4] is described as follows: NCI Yeast Anticancer Drug Screen. Data for the cln2 rad14 strain (AID 165).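 Further: 0% = growth equal to vehicle treated cultures.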 The settings on record: S. cerevisiae cln2 rad14 strain, at 50.0 µM, active compounds read high. In a few lines:
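Growth of compound-exposed yeast (cln2 rad14 genotype) measured and expressed as inhibition relative to vehicle.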

Experiment [5] is described as follows: NCI Yeast Anticancer Drug Screen. Data for the bub3 strain (AID 167). The settings on record: S. cerevisiae bub3 mutant strain, at 50.0 µM, active compounds read high. In a few lines: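 Whole-cell yeast assay. The mutant strain was incubated with compounds, and growth inhibition was determined by comparison with vehicle-treated cells.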
Experiment [6] can be described thus: NCI Yeast Anticancer Drug Screen. Data for the mlh1 rad18 strain (AID 175). The note with it: S. cerevisiae mlh1 rad18 strain growth inhibition; at 50.0 µM; active compounds read high. The essentials: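 In this whole-cell yeast screen, a strain with altered DNA damage repair is challenged with compound, and its growth is measured against matched vehicle-treated controls.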

Take `N#CC1C(=O)NC(=O)C(C#N)C12CCCC2` (stereo unspecified): the growth inhibition in experiment [1] was -3.65%; in experiment [2] it was -9.2%; in experiment [3] it was 5.25%; in experiment [4], -22.2%; in experiment [5] it was 10.9%; in experiment [6] it was 10.7%.
Regarding `COc1cc(NS(C)(=O)=O)ccc1Nc1c2ccc(N(C)C)cc2nc2cc(N(C)C)ccc12`, the growth inhibition is 29.1% in experiment [1]; -4.8% in experiment [2]; 1.05% in experiment [3]; 6.7% in experiment [4]; -8.6% in experiment [5]; -9.85% in experiment [6].
With `O=C(CC(=O)c1ccccc1)CC(=O)c1ccc(C(=O)CC(=O)CC(=O)c2ccccc2)cc1`, the growth inhibition is 29.4% in experiment [1]; 1.3% in experiment [2]; 30.9% in experiment [3]; 0.85% in experiment [4]; -1.8% in experiment [5]; 22.4% in experiment [6].
As for `CN1C(C(=O)Nc2ccccn2)=C(O)c2ccccc2S1(=O)=O`, the growth inhibition in experiment [1] was 5%; in experiment [2] it was 15.5%; in experiment [3], 5.1%; in experiment [4] it was 0.9%; in experiment [5], -1.75%; in experiment [6], 8.25%.
In the case of `CN(C)Cc1ccccc1COC(=O)c1ccccc1`, the growth inhibition in experiment [1] was 19.1%; in experiment [2], 20.1%; in experiment [3], 26.1%; in experiment [4], 11.4%; in experiment [5], 17.4%; in experiment [6], 17.5%.
For the compound `COc1ccc(C)cc1S(=O)(=O)c1c(Cl)cccc1[N+](=O)[O-]`, the growth inhibition is -5.95% in experiment [1]; -15.4% in experiment [2]; 2.25% in experiment [3]; -20.5% in experiment [4]; -1.3% in experiment [5]; -36.8% in experiment [6].
Take `C[C@]12CCC(=O)C=C1CC[C@@H]1[C@@H]2CC[C@]2(C)C(=O)NC(=O)C[C@@H]12`: the growth inhibition in experiment [1] is -1.65%; in experiment [2], -15.8%; in experiment [3], 32.6%; in experiment [4] it was 24.9%; in experiment [5] it was -3%; in experiment [6], -16.9%.
For `CCOC1=C(C#N)C(=O)NC2OC(CO)C(O)C2O1` (stereo unspecified), the growth inhibition in experiment [1] is 11.4%; in experiment [2], 5.45%; in experiment [3] it was 11.6%; in experiment [4], -8.95%; in experiment [5] it was 17.9%; in experiment [6], 15.8%.
Turning to `Cc1cc(Br)c2c(c1N)C(=O)c1ccccc1C2=O`, the growth inhibition in experiment [1] was 23.6%; in experiment [2], 35%; in experiment [3] it was 31.4%; in experiment [4], -7.75%; in experiment [5], 7.1%; in experiment [6], 15.6%.
For `CC(=O)COC(C)=O`, the growth inhibition in experiment [1] is 40.2%; in experiment [2] it was -15.6%; in experiment [3] it was 4.85%; in experiment [4] it was -5%; in experiment [5], 2.6%; in experiment [6] it was 12.6%.
With `COC12NC(=O)NC(=O)C1(c1ccccc1)CC(C)O2` (stereo unspecified), the growth inhibition in experiment [1] is -2.7%; in experiment [2], -2.15%; in experiment [3] it was 6.8%; in experiment [4] it was -7.7%; in experiment [5] it was -24.1%; in experiment [6], -6.6%.
For the compound `CCOc1c2ccsc2c(OCC)c2ccsc12`, the growth inhibition in experiment [1] was -14.9%; in experiment [2], -25.8%; in experiment [3], -10.2%; in experiment [4], 6.05%; in experiment [5], -5.15%; in experiment [6] it was -35.8%.
Turning to `CC(C)CCCC(C)C1CCC2C(CC(=O)O)C(C3(C)CCC(O)CC3=O)CCC2(C)C1` (stereo unspecified), the growth inhibition in experiment [1] was 23.9%; in experiment [2], 27.1%; in experiment [3], 25.9%; in experiment [4], 8.35%; in experiment [5], 1.85%; in experiment [6] it was 33%.
As to `Cc1cc(=O)c2c(=O)n(-c3ccccc3)[nH]c2[nH]1`, the growth inhibition in experiment [1] was -34.7%; in experiment [2], -13.1%; in experiment [3] it was -11.2%; in experiment [4], -27.2%; in experiment [5], -13.4%; in experiment [6], -6.35%.
Take `COC(=O)CCC(=O)CC(=O)C(=O)Nc1ccc(F)cc1`: the growth inhibition in experiment [1] was 3.2%; in experiment [2], 3.75%; in experiment [3] it was -1.7%; in experiment [4], -2.6%; in experiment [5], -15.6%; in experiment [6], 7.75%.
As to `COc1ccc2c(c1)C/C(=C\c1ccc(O)c(OC)c1)C2=O`, the growth inhibition in experiment [1] was -46.5%; in experiment [2], -14%; in experiment [3], -33.5%; in experiment [4] it was -9.9%; in experiment [5] it was 7.8%; in experiment [6], -10.1%.
`CCN(CC)C(=O)c1c(-c2ccccc2)nc(-c2ccccc2)c(C(=O)N(CC)CC)c1Cl`: the growth inhibition in experiment [1] is 42%; in experiment [2], 14.6%; in experiment [3] it was 21.6%; in experiment [4], 21.6%; in experiment [5], 1.05%; in experiment [6], 27.8%.
`NC(=O)NNC(=O)c1nc[nH]c1[N+](=O)[O-]`: the growth inhibition in experiment [1] was -24.2%; in experiment [2], -3.3%; in experiment [3] it was 11.6%; in experiment [4], -15.9%; in experiment [5] it was -18.2%; in experiment [6], -13.3%.
Regarding `COC(=O)C(N)CSCSC` (stereo unspecified), the growth inhibition was -12.8% in experiment [1]; 13% in experiment [2]; 3.7% in experiment [3]; -44% in experiment [4]; -13.8% in experiment [5]; -5.65% in experiment [6].
With `CCCCCCCCCC(=O)N/N=C/c1ccncc1`, the growth inhibition is 97.2% (active) in experiment [1]; 23.1% in experiment [2]; 98.8% (active) in experiment [3]; 9.35% in experiment [4]; 26.2% in experiment [5]; 98.3% (active) in experiment [6].
As for `NC(=O)C1=Cc2cccn2-c2ccccc2S1`, the growth inhibition in experiment [1] is 3.45%; in experiment [2], -2.1%; in experiment [3] it was -2.75%; in experiment [4], -16.6%; in experiment [5], 2.1%; in experiment [6], 0.8%.
